RECQ1 inh: blocks DNA unwinding by human RECQ1. AID 2549. hit rate 0.54% among 240,000. RECQ1 DNA unwinding, red fluorescence kinetic read. P46063. Potency, µM (series often up to 57.3 µM), inactives show at the top dose activity, negative = inhibition, hits mostly inhibitors;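 further: plate controls were vehicle for no effect and no enzyme for full effect; nearly all actives have a fitted effect of over 30% in size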
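50 nM RECQ1T1 preincubated 15 min with compound in Tris pH 8.0 buffer with MgCl2, DTT, Tween-20 and 2.5 ug/ml poly(dI-dC); started with 200 nM TAMRA/BHQ-2 forked duplex and 2 mM ATP. Unwinding read as fluorescence (525/598 nm), two reads 2 h apart.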
WRN inhibitor: WRN helicase (human) inhibition. AID 651768. WRN helicase unwinding, fluorescent forked duplex, kinetic. Q14191. Potency, µM (highest dose often 114 µM), without a hit: at the highest dose activity change, negative = inhibition, most hits filed as inhibitors. hit rate 0.46% among 360,000; further: nearly all actives have a fitted effect of over 55% in size
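Primary qHTS, 1536-well format. 20 nM WRN + compound, 15 min RT; start with 100 nM forked fluorophore/quencher duplex, 2 mM ATP (final); kinetic read ex 525/em 598 nm.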
APE1 inh: blocks human APE1 abasic DNA cleavage; P27695; recombinant APE1, TAMRA/BHQ-2 abasic DNA cleavage fluorescence; Potency, µM (top dose mostly 65.8 µM), for the others: at the top dose activity change, negative = inhibition, hits mostly inhibitors; hit rate 0.35% among 350,000;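 further: plate controls were vehicle for no effect and reference inhibitor for full effect; nearly all actives have a fitted effect of over 55% in size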
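Kinetic fluorescence read (525 ex/598 em nm, three reads 60 s apart) of AP-site incision; signal = third minus first read. Enzyme 0.75 nM, dual-labelled THF duplex 50 nM, compound preincubation 15 min RT.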
BLM helicase inh: blocks DNA unwinding by human BLM helicase; P54132; recombinant BLM DNA unwinding, fluorescence dequenching; Potency, µM (highest dose often 56.1 µM), for the others: at the top dose activity change, negative = inhibition, usual class: inhibitors; hit rate 0.2% among 350,000; AID 2528;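 further: plate controls were vehicle for no effect and no enzyme for full effect; nearly all actives have a fitted effect of over 35% in size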
L3MBTL1 block: blocks human L3MBTL1 | Q9Y468 | AlphaScreen L3MBTL1–H3K9me1 peptide binding | Potency, µM (highest dose often 57.1 µM), for inactives: top-dose activity, negative = inhibition, most hits filed as inhibitors | hit rate 0.66% among 230,000 | AID 485360; further: nearly all actives have a fitted effect of over 60% in size
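L3MBTL1 50 nM + b-AHA-H3(1-15)K9me1 75 nM, 30 min RT; compound added, 30 min RT; streptavidin donor/Ni-chelate acceptor beads 10 ug/mL each final, 30 min RT dark; AlphaScreen read.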
FEN1 inh: blocks human flap endonuclease 1 | Recombinant FEN1 flap cleavage, fluorescence, 15 min | Potency, µM (titrated, usually from 114 µM), without a hit: at the highest dose activity change, negative = inhibition, hits mostly inhibitors | hit rate 0.35% among 390,000 | P39748 | AID 588795; further: nearly all actives have a fitted effect of over 65% in size
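Enzyme 10 nM, 15 min RT preincubation with compound; start with substrate 50 nM final; reads at 0 and 15 min; qHTS titration, four-parameter Hill fit.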
* hit, by the source's call; i = inactive; ? = inconclusive; · = not tested or not shown; ! = not active in a repeat; [ ] = dose if it differs, or a comment. Rows were chosen to be rich in hits. Some 1% of all compounds tested hit in one or more screens of this group. The call rests on the fitted dose curve; in most records, active means well fitted curve in the direction sought with a large enough effect; inconclusive means small, poorly fitted or top-dose-only effect, or another doubt; inactive means no such curve, though single readings can be large; an effect the other way counts as inactive or inconclusive. Unless noted, on the % scale 0 is the no-effect control and ±100 the full control effect; potency means the concentration at half of the fitted maximal effect.

SMILES	RECQ1 inh	WRN inhibitor	APE1 inh	BLM helicase inh	L3MBTL1 block	FEN1 inh
CC(=O)NC(c1cc(F)c2cccnc2c1O)C(C)C (stereo not given)	·	·	17%	·	-20%	·
Cc1cc2nc(NC3=NCN(CCN4CCOCC4)CN3)nc(C)c2cc1C	-2%	·	0%	28%	4%	·
CCN1CCN(Cc2ccc(NC(=O)c3ccc(C)c(NC(=O)c4ccno4)c3)cc2C(F)(F)F)CC1	i	-2%	-2%	0%	·	-2%
COCCNC(=O)C1CCCN(C(=O)c2cc(-c3cccs3)oc2C)CC1 (stereo not given)	·	-5%	·	·	·	·
CC1(C(=O)Nc2ccc(Cl)c(Cl)c2)CCN1Cc1cc2ccccc2o1 (stereo not given)	·	-5%	·	·	·	·
Cc1ccc(S(=O)(=O)c2ccc([N+](=O)[O-])o2)cc1	·	14µM*	·	·	·	6%
Cc1ccccc1NS(=O)(=O)c1ccc(C(=O)N(C)CC(=O)Nc2ccccc2Br)cc1	·	1%	-7%	·	4%	-18%
O=c1cc(-c2ccc(O)cc2)oc2c(-c3c(O)cc(O)c4c(=O)cc(-c5ccc(O)cc5)oc34)c(O)cc(O)c12	·	-11%	22%	·	-11%	?
Cc1ccc(C(=O)NCCn2c(C)cc3ccccc32)cc1C	·	·	·	-6%	·	-7%
CCOc1nc(N=C(N)N)nc2c(C)cccc12	28%	9%[11.6 µM]	?	65%	-2%	45µM*
O=c1[nH]sc2ccccc12	-17%	32µM*	3%	1%	-22%	?
CCOC(=O)c1cc(-c2ccc(OC)cc2)n(CCC(=O)NCc2ccc(OC)cc2)c1C	·	·	·	1%	·	-9%
Cc1ccc(OCC(=O)Nc2ccc3c(c2)nc(CCNC(=O)c2ccco2)n3C)cc1	·	·	·	1%	·	19%
N#CC(C#N)=Cc1ccc(OC(=O)c2ccccn2)cc1	-2%	-8%	-1%	-3%	25µM*	1%
CC1CCCN(C(C(=O)NC2CCCCC2)c2cc3c(cc2[N+](=O)[O-])OCO3)C1 (stereo not given)	-6%	-15%	7%	-30%	11µM*	-9%
C#CCOCCOCCOCCNc1nc(N2CCN(C(=O)CCCCCCCCCCNC(=O)Cn3cc(CCCCCN)nn3)CC2)nc(N2CCN(C(=O)CCCCCCCCCCNC(=O)[C@H]([C@@H](C)CC)n3cc(CCCCN=C(N)N)nn3)CC2)n1	·	32µM*	?	·	-4%	20µM*
c1ccc(Cn2c(SCc3nc4ccccc4s3)nnc2-c2ccco2)cc1	-13%	35µM*	-5%	-16%	2%[11.4 µM]	?
Cc1cc(O)c2c(c1)C(=O)c1cccc(O)c1C2=O	7.1µM*!	·	32µM*!	-7%	-7%	·
Cc1ccc(N(CC(=O)NC(C)(C)C)C(=O)CCC(=O)Nc2ccccn2)cc1	·	4%	·	·	·	·
CN[C@@H]1[C@@H](O)[C@@H](O[C@@H]2[C@@H](O)[C@H](OC3OC(CN)=CCC3N)[C@@H](N)C[C@H]2N)OC[C@]1(C)O (stereo not given in full)	·	·	1%[21 µM]	·	·	·
O=C(c1ccc(-n2cccc2)cc1)N1CCOCC1	-4%	1%	0%	4%	·	5%
N#C/C(=C\c1ccc(O)c(O)c1)C(=O)NCCCc1ccccc1	16µM*	?	5%	?	?	0%
O=c1cc(-c2ccccc2)oc2ccc(O)cc12	-8%	3%	2%	-8%	8%	?
O=C(CN1C(=O)/C(=C\c2ccco2)SC1=S)Nc1ccc(O)cc1C(=O)O	·	50µM*	-39%	5%	·	-6%
O=c1oc2cc(O)ccc2c2oc3cc(O)ccc3c12	32µM*	?	?	?	6%	40µM*
SMILES	RECQ1 inh	WRN inhibitor	APE1 inh	BLM helicase inh	L3MBTL1 block	FEN1 inh
O=[N+]([O-])c1cccc2c(S(=O)(=O)N3CCOCC3)cccc12	·	-11%[11.6 µM]	11µM*	-8%	-15%	11%
Cc1noc(NS(=O)(=O)c2ccc(NC(=O)CSc3nnc4c(n3)[nH]c3ccccc34)cc2)c1C	-4%	89µM*	-1%	-1%	-6%	-1%
O=C(Cn1cnc([N+](=O)[O-])n1)N/N=C/c1ccccc1O	-8%	0%	1%	1%	?	2%
CS(=O)(=O)Nc1ccc(-c2ccc(/C=C3\SC(N)=NC3=O)o2)cc1	·	?	12%	-5%	-6%	-26%
CCOC(=O)c1ccc2c(c1)C1C=CCC1C(C(=O)O)N2 (stereo not given)	8.9µM*	·	?	28µM*	3.2µM*	·
COc1ccc(CCCc2nnc(SCC(=O)Nc3ccc(C)cc3)o2)cc1C	·	·	·	2%	·	1%
Nc1ncnc2oc(-c3ccoc3)c(-c3ccco3)c12	·	·	·	·	·	18µM*
CC(C)(C)OC(=O)N1CCCC1C(=O)NC1COC2CC(n3ccc(=O)[nH]c3=O)OC12 (stereo not given)	-8%	·	2%	-2%	·	-2%
COc1ccc(-c2cnc3c(NC(C)=O)cc(-c4cccc(C(=O)NCCO)c4)cn23)cc1OC	·	-20%	·	·	·	·
COc1cccc(CN2C(=O)C3CCCN3c3ccc(S(=O)(=O)N4CCOCC4)cc32)c1 (stereo not given)	28µM*	·	15%	-4%	2%	·
Cc1ccccc1/C=N/n1c(-c2ccccn2)n[nH]c1=S	-4%	-12%	1%	3%	22µM*	-8%
COc1ccccc1CNc1nc(-c2ccc(C(=O)N(C)C)cc2)nc2ccccc12	-12%	·	6%	-3%	·	·
O=C(NCCCN1CCCCCC1)c1cc2c(=O)oc3ccccc3c2s1	·	-12%	-5%	48%	·	71µM*
CCOC(=O)C(Nc1ccc2ccccc2c1)C(=O)OCC	-1%	-11%	0%	-25%	28µM*	-24%
COCCNc1nc(-c2ccccc2)nc2ccccc12	-1%	-4%	-3%	-7%	0%	-5%
COc1ccc(Cl)cc1NC(=O)NCCN1CCCCC1	i	-3%[57.1 µM]	-1%	-9%	4%	-3%
Nc1c(Cl)ncnc1N/N=C/c1ccccn1	-1%	-34%	2%	-5%	7.9µM*	-20%
CC1(C)CC(=O)C(N=Nc2cc(S(=O)(=O)N3CCOCC3)ccc2Cl)=C(O)C1	-9%	-5%	10µM*	-18%	32µM*	16%
O=C(CSc1nnc(CNC(=O)c2c(F)cccc2F)o1)NCc1ccco1	·	?	11µM*	-11%	·	0%
C#CCOCCOCCOCCNc1nc(N2CCN(C(=O)CCCCCCCCCCNC(=O)Cn3cc(C[C@@H](C)O)nn3)CC2)nc(N2CCN(C(=O)CCCCCCCCCCNC(=O)[C@H](CCCCN)n3cc(CCCC(=O)O)nn3)CC2)n1	·	1%	5%	·	-13%	1%
O=C(N/N=C/c1cn(Cc2ccccc2)c2ccccc12)c1cc(O)cc(O)c1	·	-19%[11.6 µM]	15µM*	-15%	·	-14%
COc1cc([N+](=O)[O-])cc(/C=N/NC(=O)c2cccnc2)c1O	-10%	-13%	21%	-12%	14µM*	-17%
Oc1ccc(CN2CCCc3ccccc32)c2cccnc12	2%	-21%	-4%	-5%	28µM*	-2%

Screening data: PubChem BioAssay, National Center for Advancing Translational Sciences (NCATS)
